Hits are enriched below; roughly 3.6% of the tested compounds scored in any of these assays.
CF NFkB block: cystic fibrosis NF-kB activation inhibition | KKLEB NF-kB-GFP reporter, PAF-induced, GFP fluorescence overnight | inhibition, % at 5 µM | 360,000 compounds, 0.86% hits | AID 588850;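 active = at least 50% inhibition at 5 µM, scaled per plate between neutral and stimulator controls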;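 also: PAF is a Pseudomonas aeruginosa culture filtrate used as stimulus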
KKLEB tox: CF airway cell cytotoxicity counter-screen | activity change (cytotoxicity), % at 5 µM | KKLEB CF airway cells viability, ATPlite luminescence, overnight; hits give low values; cells stimulated with P. aeruginosa culture filtrate | AID 602141 | 360,000 compounds, 0.36% hits;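 active = corrected activity change at or below -50% at 5 µM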
Peg3 prom inh: inhibitors of Peg3 promoter | HeLa PEG-Prom luciferase reporter, luminescence, overnight | inhibition, % at 20 µM | 360,000 compounds, 1.7% hits | AID 588405;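 active = inhibition of at least 50% at 20 µM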
LGR2 antag: inhibitors of bursicon-induced Drosophila LGR2 receptor cAMP signaling; HEK293 LGR2, CRE-luciferase, bursicon-stimulated, 4 h; inhibition, % at 9.99 µM; 380,000 compounds, 0.35% hits;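 active = drop in luminescence signal, shown as inhibition above about 50% in the replicate tests, limit read from the data, passing the limit was not always enough; inconclusive = probably only some replicates passing the limit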;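 also: agonist challenge used bursicon conditioned medium at about half maximal strength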
Mdm2 MdmX PPI: inhibitors of human Mdm2/MdmX interaction. SaOS-2 split-luciferase Mdm2/MdmX complementation, luminescence. inhibition, % at 8 µM. 330,000 compounds, 3% hits. AID 485346;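 active = inhibition of at least 50% at 8 µM in the primary screen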
Target sequence (O15151 whole entry, looked up): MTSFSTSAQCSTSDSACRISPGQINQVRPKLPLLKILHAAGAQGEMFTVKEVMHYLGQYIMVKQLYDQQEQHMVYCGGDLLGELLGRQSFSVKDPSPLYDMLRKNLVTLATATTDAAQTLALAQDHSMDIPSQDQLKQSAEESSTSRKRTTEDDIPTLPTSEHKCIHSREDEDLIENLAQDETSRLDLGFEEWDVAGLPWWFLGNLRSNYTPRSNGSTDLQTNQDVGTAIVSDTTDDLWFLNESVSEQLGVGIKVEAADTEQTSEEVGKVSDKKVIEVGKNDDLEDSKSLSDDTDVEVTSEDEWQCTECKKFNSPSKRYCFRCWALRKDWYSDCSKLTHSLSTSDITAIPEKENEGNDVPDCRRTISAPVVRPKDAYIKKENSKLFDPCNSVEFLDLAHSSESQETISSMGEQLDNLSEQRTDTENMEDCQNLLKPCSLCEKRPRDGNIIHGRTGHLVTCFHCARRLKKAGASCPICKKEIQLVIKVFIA
Target sequence (Q00987 whole entry, looked up): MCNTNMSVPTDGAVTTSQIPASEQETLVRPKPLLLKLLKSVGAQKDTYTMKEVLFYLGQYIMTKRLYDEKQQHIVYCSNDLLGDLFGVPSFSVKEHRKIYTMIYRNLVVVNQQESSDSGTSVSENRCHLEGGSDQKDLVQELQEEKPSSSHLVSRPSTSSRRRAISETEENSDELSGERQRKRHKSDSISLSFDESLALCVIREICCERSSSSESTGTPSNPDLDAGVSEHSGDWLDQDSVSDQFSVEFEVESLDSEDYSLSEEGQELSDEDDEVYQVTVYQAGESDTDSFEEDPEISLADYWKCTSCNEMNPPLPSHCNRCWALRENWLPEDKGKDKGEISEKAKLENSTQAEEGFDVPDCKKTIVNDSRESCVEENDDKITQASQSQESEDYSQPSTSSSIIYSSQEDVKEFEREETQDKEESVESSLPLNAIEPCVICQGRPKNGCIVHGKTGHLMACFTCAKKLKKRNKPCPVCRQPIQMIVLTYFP
HSP90 inh: inhibitors of HSP90 luciferase refolding in rabbit reticulocyte lysate | luciferase refolding luminescence, 3 h | inhibition, % at 5.6 µM | 290,000 compounds, 0.91% hits | AID 1789;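 active = inhibition above the screen-wide mean plus 3 SD, computed separately per campaign, cut at about 16% in these data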;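 also: inhibitors lower the luminescence because luciferase stays unfolded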
Mdm2 MdmX conf: human Mdm2/MdmX binding inhibition, confirmed; inhibition, % at 8 µM; luminescent assay; shares compounds with Mdm2 MdmX PPI; 10,000 compounds, 55% hits; in the data active = inhibition above about 40%
Full FLuc ctr: counter-screen for Mdm2/MdmX inhibitors: full-length luciferase; shares compounds with Mdm2 MdmX PPI; SaOS-2 full-length luciferase counterscreen, luminescence; inhibition, % at 8 µM; 6,200 compounds, 77% hits;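 active = mean inhibition at 8 µM reaching about 37%, which flags the compound as non-specific, limit read from the data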;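 also: p53-null SaOS-2 cells with luciferase driven by a doxycycline-inducible promoter; compound on cells about two nights before reading with doxycycline added after day one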
Each line names hits and unclear results; the compound was inactive in the other large screens (follow-up assays come after a bar, where shown).

Nc1c(C(=O)Nc2ccc(F)cc2)sc(=S)n1-c1ccccc1F	Mdm2 MdmX PPI 72 | Mdm2 MdmX conf inactive
Cc1cc2oc3cc(NCCC4CCCN4C)ccc3c(=O)c2cc1C (stereo unspecified)	Peg3 prom inh 83.2, Mdm2 MdmX PPI 82.2 (no result: LGR2 antag, HSP90 inh) | Mdm2 MdmX conf inactive
COC(=O)N1C(=O)[C@](c2ccc(Cl)cc2)(C(C)C)N1C(=O)OC	CF NFkB block 66, Mdm2 MdmX PPI 56 | Mdm2 MdmX conf inactive | Full FLuc ctr 51
C[C@@H]1CCCCO[C@H](CN(C)C(=O)CCCN(C)C)[C@H](C)CN([C@@H](C)CO)C(=O)c2cc(NC(=O)C3CCCCC3)ccc2O1	none (no result: CF NFkB block, KKLEB tox, Peg3 prom inh, Mdm2 MdmX PPI, HSP90 inh)
O=c1c2cccc3c2c(nn1CN1CCOCC1)-c1ccccc1-3	none (no result: LGR2 antag)
CC(=O)c1ccc(-c2ccc(C(=O)Nc3nc(-c4ccccn4)cs3)o2)cc1	Peg3 prom inh 76, Mdm2 MdmX PPI 91 (no result: HSP90 inh) | Mdm2 MdmX conf 86 | Full FLuc ctr 40
Cc1ccc(NC(=O)CSc2nnc(-c3cccnc3)n2-c2ccc(C)cc2)cc1	none (no result: LGR2 antag)
CCCNC(=O)N1C[C@@H](C)[C@@H](OC)CN(C)C(=O)c2ccc(NC(C)=O)cc2OC[C@H]1C	none (no result: CF NFkB block, KKLEB tox, Peg3 prom inh, Mdm2 MdmX PPI, HSP90 inh)
COc1c(Cl)cnn(-c2ccccc2)c1=O	none
Oc1ccccc1N=Cc1c(O)ccc2oc3c(c12)CCCC3	Mdm2 MdmX PPI 52 | Mdm2 MdmX conf 44 | Full FLuc ctr 72
C[C@H](O)C#Cc1cnc2c(c1)C(=O)N([C@H](C)CO)C[C@@H](C)[C@H](CN(C)C(=O)Nc1ccc(F)cc1)O2	none (no result: CF NFkB block, KKLEB tox, Peg3 prom inh, Mdm2 MdmX PPI, HSP90 inh)
COc1ccc(C(CCN(Cc2ccc(OC)c(OC)c2)C(C)=O)c2ccccc2)cc1 (stereo unspecified)	none
Oc1ccc(N=Nc2ccc(Br)cc2)c(O)c1	Mdm2 MdmX PPI 82.4 | Mdm2 MdmX conf 41.2 | Full FLuc ctr 98.4
CC1CN(C(=O)COC(=O)c2ccc(O)cc2)CC(C)O1 (stereo unspecified)	none
CC(=O)c1ccc2noc(-c3ccccc3)c2c1	none
CCc1cc(C(=O)Nc2nc(-c3ccccn3)cs2)sc1C	Mdm2 MdmX PPI 52 (no result: HSP90 inh) | Mdm2 MdmX conf 56 | Full FLuc ctr 51
CN1C(=O)c2cc(NC(=O)Nc3ccccc3Cl)ccc2OC[C@@H]2O[C@H](CC(=O)O)CC[C@H]21	none (no result: CF NFkB block, KKLEB tox, Peg3 prom inh, Mdm2 MdmX PPI, HSP90 inh)
CC(C)C[C@H](NC(=O)c1[nH]cnc1C(=O)N[C@@H](Cc1ccccc1)C(=O)OC(C)(C)C)C(=O)OCc1ccccc1	none
O=C(OCCN1C(=O)c2cccc3c(N4CCOCC4)ccc(c23)C1=O)c1ccc(Cl)cc1	Mdm2 MdmX PPI 72.9 | Mdm2 MdmX conf 53.5 | Full FLuc ctr 69.2
CC(C)C[C@H](NC(=O)c1[nH]cnc1C(=O)N[C@@H](Cc1ccccc1)C(=O)OC(C)(C)C)C(=O)OC(C)(C)C	Mdm2 MdmX PPI 79.5 (no result: HSP90 inh) | Mdm2 MdmX conf inactive
CN1CCN(C(=O)C[C@@H]2CC[C@H]3[C@@H](COC[C@@H](O)CN3CC3CCCC3)O2)CC1	none (no result: CF NFkB block, KKLEB tox, Peg3 prom inh, Mdm2 MdmX PPI, HSP90 inh)
COc1cccc(/C=C/C(=C2/C(=O)N(c3ccccc3)N=C2C)c2ccc(Br)cc2)c1OC	Mdm2 MdmX PPI 59 (no result: LGR2 antag) | Mdm2 MdmX conf inactive
COc1ccc(S(=O)(=O)N(C)C[C@H]2Oc3c(NC(=O)Nc4ccc(F)cc4)cccc3C(=O)N([C@@H](C)CO)C[C@H]2C)cc1	none (no result: CF NFkB block, KKLEB tox, Peg3 prom inh, Mdm2 MdmX PPI, HSP90 inh)
O=C(Nc1cccc2ccccc12)NC1CCCCC1	none
COc1cc(C(=O)O/N=C(\N)c2cccc([N+](=O)[O-])c2)cc(OC)c1OC	Mdm2 MdmX PPI 74 | Mdm2 MdmX conf inactive | Full FLuc ctr 103
C[C@H]1CN([C@@H](C)CO)C(=O)c2cc(NS(=O)(=O)c3ccc(F)cc3)ccc2O[C@H]1CN(C)C	none (no result: CF NFkB block, KKLEB tox, Peg3 prom inh, Mdm2 MdmX PPI, HSP90 inh)
O=C(C[C@H]1C[C@H]2c3cc(NC(=O)c4cccnc4)ccc3O[C@H]2[C@H](CO)O1)NCc1ccccc1F	none (no result: CF NFkB block, KKLEB tox, Peg3 prom inh, Mdm2 MdmX PPI, HSP90 inh)
COc1ccc(CCNC(=O)c2cc3c(=O)n4cccc(C)c4nc3n(Cc3ccco3)c2=N)cc1OC	Mdm2 MdmX PPI 100 | Mdm2 MdmX conf 96 | Full FLuc ctr inactive
O=[N+]([O-])c1ccc(S(=O)(=O)c2cccc(C(F)(F)F)c2)nc1	CF NFkB block 89, Peg3 prom inh 100, Mdm2 MdmX PPI 95 (no result: LGR2 antag, HSP90 inh) | Mdm2 MdmX conf 100 | Full FLuc ctr inactive
Cc1csc2nc(O)c(C(=O)NC3CCCCC3)c(=O)n12	Mdm2 MdmX PPI 63 (no result: HSP90 inh) | Mdm2 MdmX conf 66 | Full FLuc ctr inactive
CNC(=O)C[C@H]1CC[C@H]2[C@@H](COc3ccc(NS(=O)(=O)c4cccc(F)c4)cc3C(=O)N2C)O1	none (no result: CF NFkB block, KKLEB tox, Peg3 prom inh, Mdm2 MdmX PPI, HSP90 inh)
O=C(C1CCN(c2nnc(-n3cccc3)s2)CC1)N1CCN(Cc2ccc3c(c2)OCO3)CC1	none
CC(=O)NCCn1c(C)cc2ccccc21	none (no result: HSP90 inh)
COc1cc([C@@H]2c3cc4c(cc3[C@H](O)[C@H]3COC(=O)[C@H]23)OCO4)cc(OC)c1OC	CF NFkB block 51, Mdm2 MdmX PPI 75 | Mdm2 MdmX conf 54 | Full FLuc ctr 126
COc1ccc(C(=O)NC(=S)NNC(=O)c2ccc(C)cc2)cc1	none (no result: HSP90 inh)
COc1cc(CNC(C)(C)CO)cc(Br)c1OCc1ccc(Cl)cc1Cl	Peg3 prom inh 90, Mdm2 MdmX PPI 55 | Mdm2 MdmX conf 40 | Full FLuc ctr 102
N/C(=N\OC(=O)c1ccc2c(c1)OCO2)c1ccc(Cl)cc1	Mdm2 MdmX PPI 82 | Mdm2 MdmX conf inactive
CC1=C(C(=O)N(C)C)CC(CC(=O)NC2CCCC2)C(=O)N1CCCN1CCCC1=O (stereo unspecified)	none (no result: Mdm2 MdmX PPI, HSP90 inh)
Cc1noc(C)c1COc1cccc(C(=O)OCC(=O)N2CC(=O)Nc3ccccc32)c1	Mdm2 MdmX PPI 50 (no result: LGR2 antag) | Mdm2 MdmX conf 67 | Full FLuc ctr 59
Cc1cc(C)cc(NC(=O)CSc2ccc(-c3ccccn3)nn2)c1	Mdm2 MdmX PPI 68.2 | Mdm2 MdmX conf 67.5 | Full FLuc ctr inactive
COc1ccc(C2NC(=O)NC3=C2CCc2ccccc23)cc1 (stereo unspecified)	Mdm2 MdmX PPI 55 (no result: LGR2 antag) | Mdm2 MdmX conf 46 | Full FLuc ctr 83
C[C@@H]1CCCCO[C@@H](CN(C)C(=O)c2ccncc2)[C@H](C)CN([C@H](C)CO)C(=O)c2cc(NC(=O)c3ccncc3)ccc2O1	none (no result: CF NFkB block, KKLEB tox, Peg3 prom inh, Mdm2 MdmX PPI, HSP90 inh)
Cc1nonc1NC(=O)CSc1nc(C23CC4CC(CC(C4)C2)C3)nc2ccccc12	Mdm2 MdmX PPI 52.0 | Mdm2 MdmX conf inactive
O=C(N[C@@H](Cc1c[nH]c2ccccc12)C(=O)O)C1CCN(S(=O)(=O)c2ccc(Cl)cc2)CC1	none
COc1ccccc1C(=O)O/N=C(\N)c1ccc(Cl)cc1	none
Cc1cccc2sc(NNC(=O)c3ccc(S(=O)(=O)N4CC(C)CC(C)C4)cc3)nc12 (stereo unspecified)	Peg3 prom inh 99, Mdm2 MdmX PPI 88 | Mdm2 MdmX conf 87 | Full FLuc ctr 55

Assay outcomes as filed in PubChem.
